Compound activity from PubChem.
KKLEB tox: reduces viability of KKLEB cystic fibrosis airway cells. AID 602141. activity change (cytotoxicity), % at 5 µM. 360,000 tested, 0.36% active. KKLEB CF airway cells viability, ATPlite luminescence, overnight; hits give low values; cells stimulated with P. aeruginosa culture filtrate;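 active = corrected activity change at or below -50% at 5 µM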
CF NFkB block: blocks PAF-induced NF-kB reporter in cystic fibrosis cells. KKLEB NF-kB-GFP reporter, GFP fluorescence overnight. inhibition, % at 5 µM. AID 588850. 360,000 tested, 0.86% active;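 active = at least 50% inhibition at 5 µM, scaled per plate between neutral and stimulator controls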;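 note: PAF is a Pseudomonas aeruginosa culture filtrate used as stimulus; plate controls were PAF-stimulated DMSO wells for no effect and unstimulated DMSO wells for full effect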
Peg3 prom inh: Peg3 promoter activity inhibition | HeLa PEG-Prom luciferase reporter, luminescence, overnight | inhibition, % at 20 µM | 360,000 tested, 1.7% active | AID 588405;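 active = inhibition of at least 50% at 20 µM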
HIF-2a block: HIF-2a inhibition. 786-0 RCC cells HIF-2a reporter, luciferase luminescence, overnight. inhibition, % at 18.8 µM. 360,000 tested, 0.72% active;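 active = inhibition of the luminescence signal of 40% or more relative to plate controls, in a single-dose primary screen at 18.75 µM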
TWEAK-Fn14 inh: TWEAK-Fn14 signaling inhibition | 360,000 tested, 2% active | TWEAK-stimulated Fn14 reporter cells, luciferase luminescence, 8 h | inhibition, % at 10 µM; in the data active = inhibition above about 50%
TROY NFkB inh: inhibitors of TROY-dependent NF-kB signaling | inhibition, % at 10 µM | Q293 LMP1-TROYcd NF-kB luciferase reporter, 4 h | 360,000 tested, 0.98% active | AID 1347056;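 active = compounds whose plate-normalised and pattern-corrected inhibition of the luciferase reporter signal at the single screening dose is 50% or more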
Active calls of the source: *; · = no result given. This is a sample that favours compounds with a hit; in the whole collection about 4% have one here.

SMILES | KKLEB tox | CF NFkB block | Peg3 prom inh | HIF-2a block | TWEAK-Fn14 inh | TROY NFkB inh
Cc1cc(NC(=O)c2ccc(S(=O)(=O)N3CCCC3)cc2)nc2c1c(=O)oc1ccccc12 | -54* | 47 | 47 | -24 | -18 | -8
O=C(N/N=C/c1cccc(Oc2ccc([N+](=O)[O-])cc2[N+](=O)[O-])c1)c1cncc(Br)c1 | -26 | 3 | 21 | 2 | 45 | 59*
COC(=O)c1cc(=O)n(Cc2cccs2)c(=Nc2ccccc2)s1 | -8 | 13 | 24 | 25 | 31 | -15
C#CCOCCOCCOCCNc1nc(N2CCN(C(=O)CCCCCCCCCCNC(=O)[C@H]([C@@H](C)CC)n3cc(CCCCN=C(N)N)nn3)CC2)nc(N2CCN(C(=O)CCCCCCCCCCNC(=O)[C@H](CO)n3cc(CCCCCN)nn3)CC2)n1 | 10 | 8 | 28 | 0 | 0 | 21
Cc1ccc(S(=O)(=O)N2CCCCC2)cc1C(=O)NCc1ccc(S(N)(=O)=O)cc1 | 8 | -8 | 15 | 8 | -2 | -11
O=C(Nc1ccc(S(=O)(=O)N2CCOCC2)cc1)c1cc(-c2ccccc2O)n[nH]1 | 11 | -28 | 47 | 17 | 3 | 27
CCOC(=O)c1cnn(C)c1NC(=O)c1ccc([N+](=O)[O-])cc1 | 2 | -1 | -11 | 8 | 17 | -5
CCN(CC(=O)NCc1ccc(F)cc1)C(=O)Cc1ccc(OC)cc1 | 10 | 1 | 5 | 4 | 6 | 4
Cc1ccc(-n2cc(C(=O)c3ccc(F)cc3)nn2)cc1Cl | -3 | 1 | -125 | -80 | 53* | 41
CC(C)CCCC(C)CCOC(=O)CN1CCCC1 (configuration not stated) | 7 | -1 | 4 | 20 | 68* | -6
CCCCn1c(N)c(-c2nc3ccccc3s2)c2c([N+](=O)[O-])nn(C)c(=O)c21 | -33 | 49 | 16 | -25 | -22 | 3
COc1ccc(OC)c(NC(=O)CSc2nccn2Cc2ccco2)c1 | 8 | 2 | -32 | -33 | 3 | -3
CCc1ccc(NC(=O)C(CC)Sc2nc3cc4c(cc3c(=O)n2Cc2ccco2)OCO4)cc1 (configuration not stated) | -63* | 48 | 30 | 0 | -27 | -5
O=C(O)Cn1cc(/C=c2/sc3nc4ccccc4n3c2=O)c2ccccc21 | 12 | -5 | -297 | -279 | -24 | 35
COc1cc(CC(=O)Nc2sc3c(c2C(N)=O)CCCC3)cc(OC)c1OC | 2 | -5 | 4 | 13 | 9 | 20
O=C(Nc1ccc(-c2csc(Nc3cccc(C(F)(F)F)c3)n2)cc1)c1ccccc1 | 10 | 0 | 26 | -16 | 65* | -2
Cc1c(NC(=O)c2ccc(C(C)(C)C)cc2)cccc1[N+](=O)[O-] | -7 | 8 | -236 | -182 | -18 | -62
Oc1ccccc1C1=NC(c2ccccc2)NC(c2ccccc2)C1 (configuration not stated) | -10 | 30 | -52 | -34 | -2 | -18
N#Cc1ccc(-c2csc(NC(=O)/C=C/c3cccs3)n2)cc1 | 0 | 4 | -6 | -7 | 48 | 59*
O=C(Nc1cccc(O)c1)c1cc(-c2cccs2)on1 | -10 | -16 | -195 | -196 | 69* | 7
Cc1ccc(Cl)c(NC(=O)CCl)c1Cl | -6 | -1 | 23 | 18 | 20 | 2
O=C(N/N=C/c1c(O)ccc2ccccc12)c1cccc(C(F)(F)F)c1 | -52* | 50 | 68* | -21 | 41 | 42
COC(=O)c1c(NC(=S)Nc2ccc(CC(=O)O)cc2)sc(C)c1C | -24 | -7 | 11 | 5 | 88* | -12
O=C(NCc1cccc(Cl)c1)c1cc(COc2ccc3ncccc3c2)on1 | -10 | 14 | 0 | -4 | 61* | 53*
O=C(CN(c1ccc(Cl)cc1)S(=O)(=O)c1ccc(Cl)c([N+](=O)[O-])c1)NCCc1ccc(F)cc1 | -3 | -5 | 95* | 28 | -1 | -11
SMILES | KKLEB tox | CF NFkB block | Peg3 prom inh | HIF-2a block | TWEAK-Fn14 inh | TROY NFkB inh
CCOC(=O)[C@@H]1[C@H]2COc3cc(OC)ccc3[C@H]2N2C(=O)N(c3ccc(C(F)(F)F)cc3)C(=O)[C@]12C | -30 | 46 | 17 | -91 | 74* | 39
COc1ccc(/C=C2\SC(=S)N(CCC(=O)Nc3ccc(C(=O)O)cc3)C2=O)cc1 | -2 | 6 | -1 | 8 | -40 | -37
COc1ccccc1C(c1c(N)n(C)c(=O)n(C)c1=O)C(C)[N+](=O)[O-] (configuration not stated) | 13 | -17 | 4 | 12 | 3 | 8
Cc1ccc(N=c2oc3cc(O)ccc3cc2C(N)=O)cc1 | -23 | 83* | -172 | -140 | 61* | 34
O=C(/C=C\Nc1ccccn1)c1ccccc1 | -4 | 1 | -5 | -12 | 76* | 1
O=C(NCc1ccco1)/C(=C\C=C\c1ccccc1)NC(=O)c1ccccc1Br | -1 | -1 | 16 | 11 | 7 | 70*
CCCCCC[N+](C)(C)CCSSCC[N+](C)(C)CCCCCC | -10 | -16 | -8 | 14 | 1 | 1
C=C(CC[C@@H](O)C(C)(C)O)[C@H]1CC[C@]2(C)[C@@H]1CCC1[C@@]3(C)CCC(=O)C(C)(C)C3CC[C@]12C (some centres not stated) | -20 | 25 | 5 | 6 | -1 | 3
CC(=O)c1ccc(OC2(C)CCN(Cc3ccc4c(c3)OCCO4)C2)cc1 (configuration not stated) | -13 | 4 | -11 | 2 | -12 | -6
O=C(Nc1nc2c(Br)cc(Br)cc2c(=O)s1)c1ccco1 | -28 | 31 | 23 | 3 | 62* | 4
CC(=O)N1CCc2c(sc(NC(=O)C3CC3)c2-c2nc3ccccc3s2)C1 | -3 | -50 | 0 | -13 | -51 | -9
COc1cc(C(=O)Nc2scc(-c3ccc(Br)cc3)c2C(=O)O)cc(OC)c1OC | -2 | 21 | 37 | 18 | -7 | 72*
CCC(C)(C)C1CCc2[nH]nc(C(=O)NN)c2C1 (configuration not stated) | 17 | -2 | 5 | 18 | 45 | 69*
N/C(=N\OC(=O)c1ccc2ccccc2c1)c1ccccc1Cl | -9 | 37 | 81* | -300 | -148 | -42
COc1cc(OC)c(S(=O)(=O)N2CCCCC2)cc1S(=O)(=O)N1CCCCC1 | 8 | -5 | 6 | 11 | 83* | ·
Cc1nn(S(=O)(=O)c2cccs2)c(C)c1Sc1ccc([N+](=O)[O-])cc1 | -17 | -4 | 22 | -2 | 50* | 35
CCSc1nnc(NC(=O)c2cccc(OCc3c(C)noc3C)c2)s1 | -6 | -10 | 3 | -48 | 8 | -3
CC(NCc1ccc(-c2ccccc2)cc1)C(O)c1ccccc1 (configuration not stated) | -26 | 38 | 74* | -8 | -36 | 20
